Data reported in PubChem BioAssay (NCATS).
Results filed as inconclusive are left out. Activity calls are given as the source filed them. Unless noted, calls follow the shape of the dose curve; as a rule, active = well fitted curve in the direction sought with a large enough effect; inconclusive = small, poorly fitted or top-dose-only effect, or another doubt; inactive = no such curve, though single readings can be large; an effect the other way counts as inactive or inconclusive.

Key:
[1] = target: Glucocorticoid receptor (Homo sapiens) (UniProt P04150); assay: GR-EFC Redistribution (AID 451; calls by dose curve; also: potency is read from the fitted curve at half-maximal effect); conditions: CHO-K1 GR-EFC translocation, beta-gal luminescence, 2 h
Outline: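 CHO-K1 cells stably expressing nuclear-localized β-gal enzyme acceptor and GR fused C-terminally to the enzyme donor fragment; ligand-driven nuclear translocation restores β-gal by complementation. Compounds titrated up to 46 uM final, 2 h at 37 °C; luminescence read.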

[2] = target: Mitogen-activated protein kinase 10 (Mus musculus) (UniProt Q61831); assay: JNK3 AlphaScreen Assay (AID 530; active = well fitted curve in either direction with a large enough effect, not every such curve was filed as active;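 also: kinase came from lysate of stimulated human HepG2 cells; signal reports phosphorylation of biotinylated GST-cJun 1-79 at Ser73 with 10 µM ATP; % is scaled to controls: 0 for no effect and ±100 for the full control effect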); conditions: JNK3 lysate, c-Jun phosphorylation; series mostly up to 57.1 µM
Outline: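 Biotinylated GST-cJun(1-79) served as substrate for JNK3 in HepG2 lysates stimulated with IL-1beta and TNF-alpha. ATP was 10 uM final, pH 7.6. Ser73 phosphorylation was quantified by AlphaScreen (680 nm excitation).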

[3] = target: 3',5'-cyclic-AMP phosphodiesterase 4B (Homo sapiens) (UniProt Q07343); assay: qHTS Assay for Inhibitors of PDE-IV (AID 607; active = well fitted activation curve with a large enough effect in the main read-out, with a control signal flat, not every such curve was filed as active; also: % of control where 0% means no effect); conditions: HEK293 ACTOne CNG channel cells, membrane potential fluorescence; series mostly up to 22.9 µM
Outline: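 Live HEK293 cells with a modified cyclic nucleotide-gated (CNG) channel report intracellular cAMP via membrane-potential dye fluorescence (ex 535/em 590 nm). Endogenous PDE-IV was targeted. Compounds were tested at up to 22.9 uM final; RO 20-1724 100 uM served as control.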

[4] = qHTS Assay for Lipid Storage Modulators (AID 1519; calls by dose curve); conditions: Drosophila S3 cells, BODIPY lipid droplet/cell ratio, laser cytometry, cells loaded with oleic acid; for activity change, negative = inhibition: at 57.5 µM (top of the series)
Outline: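 Cells seeded at 5,000 per well were treated with compounds over a concentration series and loaded with oleic acid (400 uM, as added). Lipid droplet fluorescence (488 nm excitation, 500-530 nm channel) was read by laser-scanning cytometry and normalized to 20 uM Triacsin C.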

[5] = target: Dual specificity protein kinase CLK4 (Homo sapiens) (UniProt Q9HAZ1); assay: qHTS Assay for Inhibitors of CDC-like Kinase 4 (Kinase-Glo Assay) (AID 1770); conditions: recombinant Clk4, Kinase-Glo ATP depletion luminescence; series mostly up to 66.7 µM; also: nearly all actives have a fitted effect of over 65% in size; also: potency is read from the fitted curve at half-maximal effect
Outline: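 Clk4 25 nM, RS peptide 100 uM, ATP 1 uM, pH 7.5 Tris, 10 mM MgCl2, 2.5 mM DTT; 4.5 h RT; ATP depletion read by Kinase-Glo luminescence.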

[6] = target: Dual specificity protein kinase CLK4 (Homo sapiens) (UniProt Q9HAZ1); assay: qHTS Assay for Inhibitors of CDC-like Kinase 4 (ADP-Glo Assay) (AID 1771); conditions: recombinant CLK4, ADP-Glo luminescence; series mostly up to 80 µM; also: nearly all actives have a fitted effect of over 70% in size; also: potency is read from the fitted curve at half-maximal effect
Outline: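 25 nM Clk4, 100 uM RS peptide, 1 uM ATP (final); 2 mM MgCl2, 0.5 mM EGTA, 2.5 mM DTT, 0.01% Triton X-100; 1 hr RT. ADP-Glo readout: ATP depletion 45 min, conversion/luciferase 30 min, luminescence.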

[7] = target: Dual specificity protein kinase CLK4 (Homo sapiens) (UniProt Q9HAZ1); assay: qHTS Assay for Inhibitors of CDC-like Kinase 4 (ADP-FP Assay) (AID 1795); conditions: Transcreener ADP fluorescence polarization; series mostly up to 50 µM; also: nearly all actives have a fitted effect of over 60% in size; also: potency is read from the fitted curve at half-maximal effect
Outline: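 Kinase activity was followed as ADP output, converted from fluorescence polarization with a calibration curve. Reactions ran one hour at low ATP (1 uM) with RS peptide substrate.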

[8] = target: Ubiquitin carboxyl-terminal hydrolase 1 (Homo sapiens) (UniProt O94782); assay: Inhibitors of USP1/UAF1: Pilot qHTS (AID 504865); conditions: purified USP1/UAF1, Ub-rhodamine cleavage fluorescence; series mostly up to 54.9 µM;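 also: rhodamine fluorescence freed from ubiquitin-rhodamine substrate followed over time; top concentration of the series differs between compounds; % is scaled to controls: 0 for no effect and ±100 for the full control effect; nearly all actives have a fitted effect of over 35% in size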
Outline: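 Enzyme-free wells gave the negative control, while test wells held 1nM USP1/UAF1 preincubated with compound for 15 min at room temperature. Ub-Rho at 150nM final started the reaction, and fluorescence at 480/540 nm was recorded kinetically.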

[9] = Primary qHTS for small molecule stabilizers of the endoplasmic reticulum resident proteome: Secreted ER Calcium Modulated Protein (SERCaMP) assay (AID 1508630); conditions: SH-SY5Y GLuc-SERCaMP (Gaussia luciferase released on ER calcium loss) secretion, thapsigargin, luminescence; series mostly up to 38.4 µM; also: % is scaled to controls: 0 for no effect and ±100 for the full control effect
Outline: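 The SH-SY5Y reporter protocol was run at 3 concentrations up to 38.3 uM (primary) or 11 concentrations (follow-up): 16 h compound, 100 nM thapsigargin for 4 h, then extracellular luciferase luminescence.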

[10] = target: Lysosomal acid glucosylceramidase (Homo sapiens) (UniProt P04062); assay: Glucocerebrosidase-p2 (AID 348; in the data active = potency below about 10 µM; also: potency is read from the fitted curve at half-maximal effect); conditions: purified GBA, blue fluorogenic substrate, 40 min
Outline: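 Normal human glucocerebrosidase (0.2 nM) with blue fluorogenic substrate (80 uM final) in citrate/phosphate pH 5.9 with 10mM sodium taurocholate, 0.01% tween-20; 40 min RT, NaOH/glycine stop; fluorescence Ex 365/Em 440; AC50 from a titration from 0.6 nM upwards.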

[11] = AP1 Signaling Pathway (AID 357; active = well fitted curve in either direction with a large enough effect, not every such curve was filed as active;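 also: ME-180 reporter cells stimulated with EGF at its EC50 level; % is scaled to controls: 0 for no effect and ±100 for the full control effect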); conditions: ME-180 AP-1-bla reporter, EGF-induced, beta-lactamase ratio, 5 h; at 7.69 µM (top of the series) unless noted
Outline: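 Cells are seeded overnight, exposed to compound titrations and an EC50 level of EGF for 5 hours at 37 °C, then loaded with CCF4 dye for 2.5 hours. Beta-lactamase activity under the AP-1 element is read as a blue/green ratio.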

[12] = target: Cytochrome P450 1A2 (Homo sapiens) (UniProt P05177); assay: p450-cyp1a2 (AID 410; calls by dose curve; also: potency is read from the fitted curve at half-maximal effect); conditions: recombinant CYP1A2, luciferin-ME demethylation, luminescence; series mostly up to 57 µM
Outline: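 20nM CYP1A2, 100uM Luciferin-ME (=Km), 100mM KPO4; cpd 10 min RT; +NADPH regen, 60 min RT; stop/detect 20 min; luminescence. Normalized to furafylline 57 uM = full inhibition.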

[13] = NFAT Signaling Pathway (AID 444; active = well fitted curve in either direction with a large enough effect, not every such curve was filed as active;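 also: carbachol stimulus at about its EC50 of 1 µM final; % is scaled to controls: 0 for no effect and ±100 for the full control effect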); conditions: Jurkat NFAT-bla M1, carbachol, beta-lactamase ratio, 5 h; at 7.69 µM (top of the series) unless noted
Outline: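 Jurkat cells carrying an NFAT-driven β-lactamase reporter and co-transfected muscarinic M1 receptor were treated with compound plus carbachol (1 uM final, an EC50 level) for 5 h at 37 °C. CCF4 loading followed for 1 h at RT; 460/530 nm ratio gave %activity.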

[14] = Stat Signaling Pathway (AID 446; active = well fitted curve in either direction with a large enough effect, not every such curve was filed as active); conditions: ME-180 (cervical carcinoma) SIE beta-lactamase reporter, IL-6 stimulated, 5 h; at 7.69 µM (top of the series) unless noted
Outline: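 Overnight-plated ME-180 cells bearing a STAT Inducible Element beta-lactamase reporter; 5 h co-exposure to compound and 40 pM IL-6; values normalized to 300 pM IL-6 and 125 nM JAK inhibitor controls.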

[15] = target: Glucocorticoid receptor (Homo sapiens) (UniProt P04150); assay: GR-GFP Redistribution (AID 450;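 active = compounds whose dose series gives a full or clear partial fitted curve of increased nuclear translocation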; also: potency is read from the fitted curve at half-maximal effect); conditions: U2OS GR-GFP nuclear translocation, laser cytometry, 2 h
[16] = target: Cytochrome P450 3A4 (Homo sapiens) (UniProt P08684); assay: qHTS Assay for Inhibitors and Substrates of Cytochrome P450 3A4 (AID 884); conditions: recombinant CYP3A4, Luciferin-PPXE luminescence; series mostly up to 57.1 µM; also: potency is read from the fitted curve at half-maximal effect; nearly all actives have a fitted effect of over 50% in size
Outline: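 Luminescent readout of luciferin produced by CYP3A4 (20 nM) dealkylation of Luciferin-PPXE, 25 uM (its KM). NADPH-driven reaction ran 60 min at RT after 10 min compound preincubation; data scaled to 57 uM ketoconazole as 100% inhibition.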

[17] = target: Cytochrome P450 3A4 (Homo sapiens) (UniProt P08684); assay: qHTS Assay for Activators of Cytochrome P450 3A4 (AID 885); conditions: recombinant CYP3A4, Luciferin-PPXE luminescence, 60 min; series mostly up to 57.1 µM; also: nearly all actives have a fitted effect of over 65% in size
Outline: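 Using 20nM recombinant human CYP3A4 in potassium phosphate (200mM), substrate Luciferin-PPXE at 25uM, luminescent luciferin detection followed a 60-min RT NADPH reaction; data scaled to 57 uM ketoconazole.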

[18] = target: Cytochrome P450 2C19 (Homo sapiens) (UniProt P33261); assay: qHTS Assay for Inhibitors and Substrates of Cytochrome P450 2C19 (AID 899); conditions: recombinant CYP2C19, luciferin-H EGE luminescence; series mostly up to 57.1 µM; also: % is scaled to controls: 0 for no effect and ±100 for the full control effect; nearly all actives have a fitted effect of over 60% in size
Outline: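 In 50mM KPO4, the reaction held 5nM enzyme and KM-level (10uM) Luciferin-H EGE; it ran 60 min at 37C after NADPH regeneration and a 10 min compound preincubation. Luminescence values were scaled to 57uM ketoconazole as complete inhibition.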

[19] = target: Cytochrome P450 2C9 (Homo sapiens) (UniProt P11712); assay: qHTS Assay for Inhibitors and Substrates of Cytochrome P450 2C9 (AID 883); conditions: recombinant CYP2C9, luciferin-H luminescence, 60 min; series mostly up to 57.1 µM; also: potency is read from the fitted curve at half-maximal effect; nearly all actives have a fitted effect of over 60% in size
Outline: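 CYP2C9 deoxyluciferin hydroxylation, 37C, 60 min with NADPH regeneration; 10nM enzyme, 100uM Luciferin-H (KM). Glo detection reagent stopped reaction; luminescence normalized to sulphaphenazole (57uM) full inhibition.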

[20] = measured here: cell count channel max response
[21] = measured here: lipid channel max response

Chain of Ubiquitin carboxyl-terminal hydrolase 1 (Homo sapiens) (O94782 whole entry, looked up): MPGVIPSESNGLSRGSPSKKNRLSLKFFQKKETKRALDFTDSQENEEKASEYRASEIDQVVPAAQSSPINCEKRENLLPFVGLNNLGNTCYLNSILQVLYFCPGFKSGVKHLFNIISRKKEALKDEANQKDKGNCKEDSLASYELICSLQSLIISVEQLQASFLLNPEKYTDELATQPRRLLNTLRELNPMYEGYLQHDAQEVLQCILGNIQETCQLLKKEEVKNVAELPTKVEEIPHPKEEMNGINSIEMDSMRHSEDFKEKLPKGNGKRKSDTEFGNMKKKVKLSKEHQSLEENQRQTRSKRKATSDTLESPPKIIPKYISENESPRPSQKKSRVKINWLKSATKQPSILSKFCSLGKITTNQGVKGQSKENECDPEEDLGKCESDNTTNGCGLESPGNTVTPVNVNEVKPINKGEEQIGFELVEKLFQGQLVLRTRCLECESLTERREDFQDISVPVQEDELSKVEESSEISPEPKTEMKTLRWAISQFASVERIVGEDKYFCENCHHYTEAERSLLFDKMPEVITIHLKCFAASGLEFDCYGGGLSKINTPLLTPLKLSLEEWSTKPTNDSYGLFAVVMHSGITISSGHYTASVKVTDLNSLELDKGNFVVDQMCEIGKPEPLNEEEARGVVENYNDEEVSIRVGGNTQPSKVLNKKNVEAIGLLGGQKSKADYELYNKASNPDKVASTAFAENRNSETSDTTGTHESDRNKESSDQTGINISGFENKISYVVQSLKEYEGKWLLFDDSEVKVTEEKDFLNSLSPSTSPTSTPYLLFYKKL
Chain of Lysosomal acid glucosylceramidase (Homo sapiens) (P04062 whole entry, looked up): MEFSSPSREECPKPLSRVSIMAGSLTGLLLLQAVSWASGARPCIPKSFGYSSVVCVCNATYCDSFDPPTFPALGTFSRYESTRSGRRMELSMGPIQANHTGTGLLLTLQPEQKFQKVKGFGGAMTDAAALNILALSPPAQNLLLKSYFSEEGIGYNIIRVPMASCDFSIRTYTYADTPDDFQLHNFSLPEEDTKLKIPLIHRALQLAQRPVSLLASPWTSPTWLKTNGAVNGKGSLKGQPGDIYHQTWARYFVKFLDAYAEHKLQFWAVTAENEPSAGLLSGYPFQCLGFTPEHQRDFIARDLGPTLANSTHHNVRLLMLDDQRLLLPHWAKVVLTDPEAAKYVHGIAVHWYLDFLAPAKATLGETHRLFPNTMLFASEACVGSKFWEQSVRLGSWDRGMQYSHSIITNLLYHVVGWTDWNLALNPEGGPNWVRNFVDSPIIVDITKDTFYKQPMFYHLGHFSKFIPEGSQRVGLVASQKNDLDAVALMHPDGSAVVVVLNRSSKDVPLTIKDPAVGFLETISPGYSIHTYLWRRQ
Chain of Cytochrome P450 1A2 (Homo sapiens) (P05177 whole entry, looked up): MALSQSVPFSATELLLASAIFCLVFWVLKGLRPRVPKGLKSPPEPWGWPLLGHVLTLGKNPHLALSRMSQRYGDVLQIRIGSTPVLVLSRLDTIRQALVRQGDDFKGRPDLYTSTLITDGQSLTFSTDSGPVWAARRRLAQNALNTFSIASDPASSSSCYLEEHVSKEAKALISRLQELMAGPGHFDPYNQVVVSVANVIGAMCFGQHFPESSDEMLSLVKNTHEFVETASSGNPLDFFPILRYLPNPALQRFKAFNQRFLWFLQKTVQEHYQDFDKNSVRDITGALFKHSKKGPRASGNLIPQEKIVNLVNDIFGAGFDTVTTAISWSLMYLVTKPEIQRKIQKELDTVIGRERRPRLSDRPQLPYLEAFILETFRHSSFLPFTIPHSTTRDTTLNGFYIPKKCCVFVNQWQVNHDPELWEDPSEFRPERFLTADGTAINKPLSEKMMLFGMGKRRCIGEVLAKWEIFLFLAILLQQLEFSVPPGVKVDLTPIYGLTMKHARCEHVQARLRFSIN
Chain of 3',5'-cyclic-AMP phosphodiesterase 4B (Homo sapiens) (Q07343 whole entry, looked up): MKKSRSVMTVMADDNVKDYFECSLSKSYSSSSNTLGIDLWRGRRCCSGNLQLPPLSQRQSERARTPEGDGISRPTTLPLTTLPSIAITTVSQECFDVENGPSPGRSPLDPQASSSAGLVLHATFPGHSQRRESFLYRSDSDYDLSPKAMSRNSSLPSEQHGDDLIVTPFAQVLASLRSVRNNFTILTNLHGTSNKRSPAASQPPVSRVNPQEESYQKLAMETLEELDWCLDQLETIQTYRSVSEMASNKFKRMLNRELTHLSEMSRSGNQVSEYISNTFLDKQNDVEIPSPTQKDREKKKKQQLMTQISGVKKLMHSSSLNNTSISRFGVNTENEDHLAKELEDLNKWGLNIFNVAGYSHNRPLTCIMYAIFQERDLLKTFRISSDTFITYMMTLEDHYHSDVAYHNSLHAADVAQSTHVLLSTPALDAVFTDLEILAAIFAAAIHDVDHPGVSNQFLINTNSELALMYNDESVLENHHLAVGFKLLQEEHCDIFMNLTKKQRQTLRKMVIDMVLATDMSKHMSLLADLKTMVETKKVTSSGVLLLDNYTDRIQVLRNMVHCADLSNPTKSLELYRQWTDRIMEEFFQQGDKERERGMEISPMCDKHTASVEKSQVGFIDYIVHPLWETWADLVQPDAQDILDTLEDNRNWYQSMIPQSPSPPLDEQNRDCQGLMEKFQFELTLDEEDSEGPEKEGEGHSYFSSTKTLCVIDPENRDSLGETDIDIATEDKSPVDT
Chain of Dual specificity protein kinase CLK4 (Homo sapiens) (Q9HAZ1 whole entry, looked up): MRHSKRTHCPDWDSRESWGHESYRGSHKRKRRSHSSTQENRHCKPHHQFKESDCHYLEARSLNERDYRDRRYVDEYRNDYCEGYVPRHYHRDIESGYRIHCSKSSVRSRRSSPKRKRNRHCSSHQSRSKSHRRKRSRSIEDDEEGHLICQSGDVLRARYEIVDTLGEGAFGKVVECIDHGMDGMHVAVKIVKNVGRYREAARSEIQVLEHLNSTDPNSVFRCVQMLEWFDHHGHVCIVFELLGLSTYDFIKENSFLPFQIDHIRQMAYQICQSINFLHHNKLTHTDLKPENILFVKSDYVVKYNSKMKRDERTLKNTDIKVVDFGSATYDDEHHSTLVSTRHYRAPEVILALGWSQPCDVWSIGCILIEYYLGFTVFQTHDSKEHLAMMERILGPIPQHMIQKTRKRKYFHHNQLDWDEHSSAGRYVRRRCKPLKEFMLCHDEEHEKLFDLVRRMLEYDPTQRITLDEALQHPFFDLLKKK
Chain of Glucocorticoid receptor (Homo sapiens) (P04150 whole entry, looked up, the tested form may be a part): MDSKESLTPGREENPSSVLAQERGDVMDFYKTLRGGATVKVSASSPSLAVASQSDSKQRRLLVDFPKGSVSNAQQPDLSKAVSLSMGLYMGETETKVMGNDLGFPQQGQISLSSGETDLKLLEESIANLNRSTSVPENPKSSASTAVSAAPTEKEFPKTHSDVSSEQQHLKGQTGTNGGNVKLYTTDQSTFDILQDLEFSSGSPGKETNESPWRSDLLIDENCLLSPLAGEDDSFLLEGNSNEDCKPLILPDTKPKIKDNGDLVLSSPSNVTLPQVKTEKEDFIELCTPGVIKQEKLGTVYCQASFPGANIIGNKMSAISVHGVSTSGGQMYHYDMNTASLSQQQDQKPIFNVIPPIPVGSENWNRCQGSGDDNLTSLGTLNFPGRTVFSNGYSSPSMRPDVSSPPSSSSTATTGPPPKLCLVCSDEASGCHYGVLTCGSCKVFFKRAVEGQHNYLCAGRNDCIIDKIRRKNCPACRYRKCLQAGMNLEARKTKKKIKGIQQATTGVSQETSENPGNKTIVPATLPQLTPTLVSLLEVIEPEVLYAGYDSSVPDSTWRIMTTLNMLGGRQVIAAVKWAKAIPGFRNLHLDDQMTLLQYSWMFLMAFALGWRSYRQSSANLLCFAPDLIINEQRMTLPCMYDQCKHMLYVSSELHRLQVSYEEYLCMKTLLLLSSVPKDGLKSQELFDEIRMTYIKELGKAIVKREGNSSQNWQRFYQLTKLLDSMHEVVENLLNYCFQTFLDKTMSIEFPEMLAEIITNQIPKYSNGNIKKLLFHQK
Chain of Cytochrome P450 3A4 (Homo sapiens) (P08684 whole entry, looked up): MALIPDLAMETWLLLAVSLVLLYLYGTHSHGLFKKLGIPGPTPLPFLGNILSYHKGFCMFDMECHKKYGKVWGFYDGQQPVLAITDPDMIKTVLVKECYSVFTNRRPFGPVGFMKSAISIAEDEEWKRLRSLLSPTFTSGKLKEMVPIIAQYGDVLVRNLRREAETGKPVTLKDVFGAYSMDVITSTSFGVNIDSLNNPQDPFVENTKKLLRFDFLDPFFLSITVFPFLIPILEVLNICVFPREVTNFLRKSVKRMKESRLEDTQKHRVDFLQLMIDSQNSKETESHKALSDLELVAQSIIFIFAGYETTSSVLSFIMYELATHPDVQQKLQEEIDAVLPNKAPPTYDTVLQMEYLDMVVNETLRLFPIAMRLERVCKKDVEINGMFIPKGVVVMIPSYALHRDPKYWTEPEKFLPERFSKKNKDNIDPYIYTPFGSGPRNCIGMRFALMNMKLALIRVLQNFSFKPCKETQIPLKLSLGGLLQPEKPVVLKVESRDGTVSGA
Chain of Cytochrome P450 2C19 (Homo sapiens) (P33261 whole entry, looked up): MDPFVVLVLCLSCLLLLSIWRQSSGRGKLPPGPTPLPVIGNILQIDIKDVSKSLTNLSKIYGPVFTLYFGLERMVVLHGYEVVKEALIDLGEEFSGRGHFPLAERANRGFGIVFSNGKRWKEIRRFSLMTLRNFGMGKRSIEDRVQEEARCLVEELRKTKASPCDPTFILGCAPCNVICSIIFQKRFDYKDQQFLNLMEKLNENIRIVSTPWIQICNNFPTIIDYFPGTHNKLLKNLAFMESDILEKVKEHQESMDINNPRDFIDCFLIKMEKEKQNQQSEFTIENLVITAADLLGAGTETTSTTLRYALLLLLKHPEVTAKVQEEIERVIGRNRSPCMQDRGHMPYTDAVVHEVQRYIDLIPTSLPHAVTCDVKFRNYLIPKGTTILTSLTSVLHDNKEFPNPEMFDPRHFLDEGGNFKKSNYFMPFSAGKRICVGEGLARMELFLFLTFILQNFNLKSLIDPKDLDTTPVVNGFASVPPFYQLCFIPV

COc1cccc(-c2ccc3ncnc(NCc4ccccc4)c3c2)c1
active: Potency [5] 2 µM | Potency [6] 2.24 µM | Potency [7] 0.794 µM
inactive: Potency [1] > 46 µM | outcome [2] | Potency [3] | activity change, negative = inhibition [4] -5.64% | Potency [8] | Potency [9]
-10.2%: max response [4, 21]
-2.9%: max response [4, 20]

CN(C)C(=O)c1ccc(-c2cc(Nc3ccccc3)ncn2)cc1
active: Potency [12] 12.6 µM | Potency [5] 14.1 µM | Potency [6] 14.1 µM
33.4%: max response [4, 20]
inactive: Potency [10] > 11.4 µM | activity change, negative = inhibition [11] -5.39% | activity change, negative = inhibition [13] 4.63% | activity, negative = inhibition [14] 4.86% | Potency [15] > 46 µM | Potency [1] > 46 µM | outcome [2] | activity change, negative = inhibition [4] 6.97% | Potency [8] | Potency [9]
40.6%: max response [4, 21]

O=c1c(-c2ccc(F)cc2)nc2cnc(Oc3ccccc3)nc2n1C1CC1
-1.57%: max response [4, 21]
0.149%: max response [4, 20]
inactive: activity change, negative = inhibition [11] 2.54% | activity change, negative = inhibition [13] 5.2% | activity, negative = inhibition [14] -10.8% | Potency [15] > 9.22 µM | outcome [2] | Potency [3] | activity change, negative = inhibition [4] 0.468% | Potency [5] | Potency [6] | Potency [7] | Potency [8] | Potency [9]

CS(=O)(=O)Nc1cccc(-c2ccc3ncnc(NC4CC4)c3c2)c1
-10.1%: max response [4, 21]
-8.29%: max response [4, 20]
inactive: activity change, negative = inhibition [11] -14.5% | activity change, negative = inhibition [13] -15.5% | activity, negative = inhibition [14] -20.6% | Potency [15] > 46 µM | Potency [1] > 46 µM | outcome [2] | Potency [3] | Potency [17] | Potency [18] | activity change, negative = inhibition [4] -3.87% | Potency [8] | Potency [9]
active: Potency [12] 0.631 µM | Potency [16] 6.31 µM | Potency [5] 6.31 µM | Potency [6] 5.01 µM | Potency [7] 4.47 µM

O=c1c(-c2cccs2)nc2cncnc2n1Cc1ccccc1
active: Potency [12] 2.51 µM | Potency [19] 1.26 µM | Potency [16] 6.31 µM
22.1%: max response [4, 20]
21.4%: max response [4, 21]
inactive: Potency [10] > 11.4 µM | activity change, negative = inhibition [11] -16.8% | activity change, negative = inhibition [13] 1.15% | activity, negative = inhibition [14] 7.21% | Potency [15] > 9.22 µM | Potency [1] > 46 µM | outcome [2] | Potency [17] | activity change, negative = inhibition [4] 1.03% | Potency [5] | Potency [6] | Potency [8] | Potency [9]

CC(=O)NCCNc1nc(-c2cccnc2)nc2ccccc12
21.4%: max response [4, 20]
27.2%: max response [4, 21]
inactive: Potency [10] > 11.4 µM | activity change, negative = inhibition [11] 5.7% | activity change, negative = inhibition [13] 0.668% | activity, negative = inhibition [14] 1.25% | Potency [15] > 46 µM | Potency [1] > 46 µM | outcome [2] | Potency [3] | activity change, negative = inhibition [4] 5.64% | Potency [8] | Potency [9]
active: Potency [5] 25.1 µM | Potency [6] 14.1 µM
